Experimental data taken from PubChem BioAssay AID504834 (National Center for Advancing Translational Sciences (NCATS), 2011).
In all, about 320,000 compounds went through this assay and about 22,000 (6.9%) were called active. About 27% were inconclusive and are not listed. For the sample, actives were picked, then their nearest neighbours and some compounds at random. Values without a mark were called inactive. The call rests on the fitted dose curve; in most records, active means well fitted inhibition curve with a large enough effect; inconclusive means small, poorly fitted or top-dose-only effect, or another doubt; inactive means no such curve, though single readings can be large or run the other way.

Experiment: Primary qHTS for delayed death inhibitors of the malarial parasite plastid, 96 hour incubation
Settings: P. falciparum luciferase reporter growth; series mostly up to 28.7 µM; activity change, negative = inhibition: at the top concentration
In short: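 Cell-based qHTS: luciferase-tagged P. falciparum in erythrocytes (2% hematocrit, 0.05% parasitemia final) incubated with compounds for 96 hours, 37 C, 5% CO2; luciferase detection reagent then added and luminescence measured.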
On the % scale 0 is the no-effect control and ±100 the full control effect; potency means the concentration at half of the fitted maximal effect.

SMILES | activity change, negative = inhibition | Potency
Cc1ccc(NC(=O)CN2CCc3ccccc3C2)cc1 | 21.5% | 
Cc1ccc(SCc2cc(=O)[nH]c(N3CCCCC3)n2)cc1 |  | 5.22 µM (active)
CC(=O)NC1(c2cccc(F)c2)CCN(CC(=O)NC(C)C)CC1 |  | 1.85 µM (active)
Cc1ccc(C)c(-n2c(SCC(=O)O)nc3sc4c(c3c2=O)CCCC4)c1 | -7.37% | 
CSc1ccc(NC(=O)/C=C/C(=O)O)cc1 | 10.9% | 
Cc1ccn2c(=O)nc(SCC(=O)NCc3ccc(F)cc3)nc2c1 | 0.481% | 
COc1cccc(/C=C2\Sc3ccc(C(=O)NCC4CCCO4)cc3N(C)C2=O)c1 (stereo not given) | 11.3% | 
O=C(O)c1cccc(S(=O)(=O)N2CC=C(c3ccccc3)CC2)c1 | -9.09% | 
COc1ccc(NC(=O)C2=CC(c3ccc(OC)c(OC)c3)=NS(=O)(=O)N2C)cc1 | 4.29% | 
O=C(O[C@H]1[C@H](Cc2ccccc2)NS(=O)(=O)[C@H]2C[C@@H]3C=C[C@]12O3)c1ccc([N+](=O)[O-])cc1 | -23.9% | 
Cc1cccn2cc(-c3cccc(S(=O)(=O)N4CCCCC4)c3)nc12 | 5.08% | 
O=C(Nc1cccc(Cl)c1)OCc1ccccn1 | 154% | 
Cc1csc(/N=C/N(C)C)c1C#N | 26.6% | 
COc1ccccc1C(=O)NNC(=O)CCN1C(=O)/C(=C\c2ccccc2)SC1=S | -14.8% | 
COc1cccc(C2CC(c3ccccc3)=NN2S(=O)(=O)c2ccccc2)c1OC (stereo not given) | -2.15% | 
CCOC(=O)N1CCN(C(=O)CSc2nc(=O)n3cccc(C)c3n2)CC1 | 8.94% | 
CC(C)(C)n1cnnc1Sc1ccc([N+](=O)[O-])cn1 |  | 1.65 µM (active)
Cn1nccc1C(=O)N1CCCC(C(=O)c2ccc(Oc3ccccc3)cc2)C1 (stereo not given) |  | 2.94 µM (active)
CN(C)C(=O)CCC(=O)N1CCCCC1C(=O)Nc1ccc(Oc2ccccc2F)cc1 (stereo not given) | 0% | 
NC(=O)C1CCN(CC(O)CSc2ccc(F)cc2)CC1 (stereo not given) | 26.9% | 
O=C(NCCCN1CCOCC1)c1ccc([N+](=O)[O-])cc1[N+](=O)[O-] | 18.7% | 
Cc1cc(OCCCC(=O)NCCN2C(=O)S/C(=C\c3cccnc3)C2=O)ccc1Cl |  | 11.7 µM (active)
COc1ccc(OC)c(NC(=O)CN(C)CCOc2ccc(Br)cc2)c1 | -21.8% | 
C=CCn1c(SCC(=O)NC23CC4CC(CC(C4)C2)C3)nc(O)cc1=O | -29.2% | 
C=CCn1c(=NC(=O)c2cccs2)sc2cc(NC(C)=O)ccc21 | 110% | 

SMILES | activity change, negative = inhibition | Potency
CCOc1ccc(-c2cc(C)[n+](CCN(CC)CC)c(-c3ccc(OCC)cc3)c2)cc1 |  | 0.37 µM (active)
COc1ccc(Nc2nc(-c3ccccc3)cs2)cc1 | 8.91% | 
Cc1nc2c(c(=O)n1Cc1ccco1)c1nc3ccccc3nc1n2Cc1ccccc1 | 27.6% [at 5.75 µM] | 
CCCn1cc(SCC(N)=O)c2ccccc21 | 42% | 
CN(C(=O)COC(=O)c1nc(Cl)ccc1Cl)C1CCS(=O)(=O)C1 (stereo not given) | 23.1% | 
CCCCn1c(N)c(N(CC(C)C)C(=O)c2ccc(-n3c(C)ccc3C)cc2)c(=O)[nH]c1=O | -32.2% | 
N#CCc1ccc(NC(=O)c2ccccc2C(=O)Nc2ccc(CC#N)cc2)cc1 | 16.3% | 
COc1ccc(/C=C/C(=O)N2CCCC2)cc1OC | 0% | 
COCCN1CCN(C(=O)c2cc(COc3ccc(F)cc3Cl)on2)CC1 | 19.3% | 
Cc1coc2c(O)cc3c(c12)OC1(N2CCCCC2)C(=O)NCCCC31 (stereo not given) |  | 9.28 µM (active)
O=C(CSC1=Nc2ccccc2C2=NC(CC(=O)NCc3ccco3)C(=O)N12)NCc1ccco1 (stereo not given) |  | 1.85 µM (active)
CNS(=O)(=O)c1ccc(NC(=O)Nc2ccc3c(c2)OCO3)cc1 | -11.3% | 
Oc1ccc(-c2cccc(-c3ccc(O)cc3)c2)cc1 | 40.9% | 
OC(c1ccccc1)C(CN1CCOCC1)c1ccccc1 (stereo not given) |  | inactive
CCC1CCC2(CC1)NC(=O)N(CC(=O)Nc1ccc(OC)cc1)C2=O (stereo not given) | 29.4% | 
CN1CCN(NC(=O)c2ccc(S(=O)(=O)N3CCCCCC3)cc2)CC1 | -6.85% | 
O=C1C=C(c2cccc(Br)c2)C[C@@H](c2ccc(F)cc2)C1 |  | 2.33 µM (active)
CCOC(=O)N1CCN(S(=O)(=O)c2ccc(-n3cnnn3)cc2)CC1 | 10.9% | 
CCc1cc(=O)oc2c(C)c(OCC(=O)N3CC[C@@]4(O)CCCC[C@H]4C3)ccc12 | -25.6% | 
CCCCc1ccc(NC(=O)NCc2cccnc2)cc1 | 11.3% | 
COc1ccc(NC(=O)CSc2ccc(-c3ccco3)nn2)c(OC)c1 |  | 14.7 µM (active)
S=C(NCCCc1ccccc1)Nc1ccc(Br)cc1 | 40.7% | 
COC(=O)C1(O)CC(C(C)C)=NN1C(=O)c1ccc(Cl)cc1 (stereo not given) | 14.7% | 
Cn1cnc2c1c(=O)n(Cc1c(Cl)cccc1Cl)c(=O)n2C | -6.67% | 
Cc1ccc(NC(=O)C2CC(c3ccc(F)cc3)=NO2)cc1 (stereo not given) |  | 4.15 µM (active)
